The text below walks through data of PubChem BioAssay (NCATS).

Where “and” joins values, the source holds several entries; their conditions need not be identical. Identical values can stand only once. Inconclusive results are not listed. A structure can be active in one record and inactive in another. Calls of active or inactive are those of the source. Unless noted, calls come from the whole dose curve; as a rule, active = well fitted curve in the direction sought with a large enough effect; inconclusive = small, poorly fitted or top-dose-only effect, or another doubt; inactive = no such curve, though single readings can be large; an effect the other way counts as inactive or inconclusive.

Assay [1] in a line: Cell Viability - Jurkat (AID 426;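 active = dose-dependent loss of cell ATP signal giving a full or clear fitted curve, ranked by lower potency value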;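 note: potency is the fitted concentration of half-maximal effect; cells exposed to compound for 40 hours at 37 °C before ATP read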). Conditions: qHTS. The essentials: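 Luminescent ATP read-out (CellTiter-Glo, 20 min at room temperature) after 40 hr compound exposure at 37 °C of Jurkat E6-1 cells, 5000/well. Decreased ATP taken as cytotoxicity; AC50 from standard Hill equation.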
A general note: In qHTS, concentration-response curves come from the screen itself.

Assay [2] is described as follows: Cell Viability - NIH 3T3 (AID 541).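 Note: cells exposed to compound for 40 hours; plate controls were DMSO alone for no effect and tamoxifen positive control for full effect; nearly all actives have a fitted effect of over 25% in size.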 The following applies: NIH 3T3 cell viability, qHTS; activity change, negative = cytotoxicity: at 92.2 µM (top of the series). The gist of the method:
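qHTS format; 40 hr compound exposure, 37 °C; CellTiter-Glo luminescence (cellular ATP) read-out after 20 min at RT. Decrease in ATP = cytotoxicity; AC50 from standard Hill fit.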

A short description of assay [3]: Cellular Toxicity (caspase-3) H-4-II-E (AID 663).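 Note: cells exposed to compound for 16 hr before readout.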 The following applies: H-4-II-E rat hepatoma; Potency: caspase-3 activation; series mostly up to 92.2 µM. The gist of the method: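 H-4-II-E rat hepatoma, 1500 cells/well, 5 hr settle at 37 °C; compound 16 hr, 37 °C, complete medium; Caspase-Glo 3/7, 20 min RT; luminescence. DMSO = 0%, 100 uM tamoxifen = 100%; Hill-equation AC50.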

Assay [4] concerns the target Peroxisome proliferator-activated receptor delta (Homo sapiens) (UniProt Q03181). Kind of assay: qHTS assay for small molecule antagonists of peroxisome proliferator-activated receptor delta signaling (AID 588535; active = well fitted inhibition curve with a large enough effect in the signal ratio, with a control signal flat, not every such curve was filed as active; the % refers to the signal ratio). Conditions: HEK293T PPARd-UAS-bla, beta-lactamase FRET ratio, 18 h; series mostly up to 76.7 µM. The gist of the method: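 Beta-lactamase reporter read-out (405 nm excitation, 460/530 nm emission) after CCF4 loading for 2 hrs at RT. HEK293T PPAR-delta-UAS-bla cells, 2% charcoal/dextran FBS, compounds for 18 hrs at 37 C. Hill fit gave IC50 and efficacy.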

Assay [5] concerns the target Vitamin D3 receptor (Homo sapiens) (UniProt P11473). Kind of assay: qHTS assay for small molecule antagonists of vitamin D receptor signaling (AID 588541; calls by dose curve;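 note: receptor activated by calcitriol during compound treatment; % is set by controls: 0 for no effect and ±100 for the full control effect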). Conditions: HEK293T VDR-UAS-bla, beta-lactamase ratio, antagonist mode; series mostly up to 76.7 µM. The essentials: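 VDR-UAS-bla HEK293T cells in 2% charcoal-stripped FBS were stimulated with 1-alpha,25-dihydroxyvitamin D3 (3 nM final) plus compound for 16 h at 37 C. The beta-lactamase CCF4 readout was normalized to 50 nM agonist and DMSO, and Hill fits gave IC50.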

Assay [6] has the same target. The assay is described as follows: qHTS assay for small molecule agonists of vitamin D receptor signaling (AID 588543; calls by dose curve). The following applies: HEK293T VDR-UAS-bla, beta-lactamase ratio, 16 h; series mostly up to 76.8 µM. The gist of the method: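 Reporter cells (HEK293T, VDR-UAS-bla) were seeded in medium with 2% charcoal-stripped serum and incubated 5 h, then compounds in concentration series were added for 16 h at 37 °C. Stimulation was scaled between DMSO basal and 50 nM 1α,25-dihydroxyvitamin D3.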

Assay [7] in a line: qHTS assay for small molecule activators of the p53 signaling pathway (AID 651743; active = well fitted activation curve with a large enough effect in the signal ratio, not every such curve was filed as active; the % refers to the signal ratio; note: % of control where 0% means no effect). The following applies: HCT-116 p53RE-bla, beta-lactamase FRET ratio, 16 h; activation: stronger effect = higher value. The gist of the method: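 Reporter: beta-lactamase driven by p53 response elements, stably integrated in HCT-116 cells. Cells seeded at 4,000/well, 5 h preincubation, compound (DMSO) 16 h at 37 C; B/G FRET substrate 2 h RT; fluorescence intensity read.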

A short description of assay [8]: qHTS assay for small molecule activators of the nuclear factor-kappa B (NF-kB) signaling pathway (AID 651749; active = well fitted activation curve with a large enough effect in the signal ratio; the % refers to the signal ratio; note: % of control where 0% means no effect). Conditions: NF-kB-bla ME-180 cells, beta-lactamase FRET ratio, 16 h; stronger effect = higher value. The gist of the method: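 NF-kB-bla ME-180 cells, 2,000/well; 23 nL compound or DMSO pinned; 16 hr, 37C/5% CO2; beta-lactamase FRET read-out.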
Assay [9] deals with Tumor necrosis factor (Homo sapiens) (UniProt P01375). Kind of assay: qHTS assay to identify small molecules that stimulate Tumor Necrosis Factor-alpha (TNF-alpha) secretion (AID 651757; active = well fitted curve in the direction sought with a large enough effect in the signal ratio; the % refers to the signal ratio; note: 0% is about no effect). Conditions: Human cells, HTRF 665/615 ratio; series mostly up to 92.2 µM. The gist of the method:
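THP-1 cells, 3000/well; compound 17 hrs, 37 C; add cryptate/XL665 anti-TNF-alpha antibody pair; 3 hr RT; TR-FRET (HTRF) read of secreted TNF-alpha. Quantitative HTS format.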

Assay [10] concerns the target Nuclear receptor ROR-gamma (Homo sapiens) (UniProt P51449). Kind of assay: qHTS assay for small molecule antagonists of the retinoid-related orphan receptor gamma (ROR-gamma) signaling pathway (AID 651802).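 Note: CHO cells with doxycycline-induced ROR-gamma expression; luciferase reporter luminescence driven by ROR response element; % is set by controls: 0 for no effect and ±100 for the full control effect; nearly all actives have a fitted effect of over 60% in size.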 The following applies: ROR-gamma antagonist cell reporter assay; series mostly up to 92.2 µM. The essentials:
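Luciferase read-out: ONE-Glo luminescence after 30 min at room temperature, following 16hr doxycycline induction at 37C, 5% CO2 of CHO cells with TET-inducible ROR and RORE-LUC reporter; decreased luminescence = reduced reporter activity.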

Assay [11] in a line: qHTS assay for small molecule antagonists of the retinoid-related orphan receptor gamma (ROR-gamma) signaling pathway - cell viability counter screen (AID 720652; active = well fitted curve in the direction sought with a large enough effect in the repeat runs; an effect the other way counts as inactive or inconclusive;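 note: CHO reporter cells with doxycycline-induced ROR-gamma expression; compound exposure lasted 16 hr before ATP read; % is set by controls: 0 for no effect and ±100 for the full control effect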). The following applies: RORgamma reporter cell line viability counter screen; series mostly up to 92.2 µM. The gist of the method: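 CHO RORE-LUC/TET-ROR line, 1,000 cells/well, 37 C 5% CO2 5 hr; cpd or DMSO + doxycycline induction, 16 hr. CellTiter-Glo, 30 min RT, luminescence = ATP content.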

The nature of assay [12]: qHTS assay for small molecule activators of the human pregnane X receptor (PXR) signaling pathway (AID 720659; call rule not given here; note: 0% is about no effect). Conditions: DPX-2 HepG2 CYP3A4-luciferase, 24 h; series mostly up to 92.3 µM.
Assay [13] can be described thus: Cellular Toxicity (caspase-3) SHSY5Y (AID 657). Conditions: SH-SY5Y caspase-3 activation; series mostly up to 91.7 µM. The gist of the method: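 qHTS, SH-SY5Y, 1500 cells/well, 5 h pre-incubation 37 °C; compound 16 h 37 °C; Caspase-Glo 3/7 1 h RT; luminescence. Norm.: DMSO = 0, 10 uM staurosporine = 100%. Hill fit → AC50.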
The nature of assay [14]: Cellular Toxicity (caspase-3) Mesangial (AID 660).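 Note: combined caspase 3 and 7 activity read by Caspase-Glo luminescence; cells exposed to compound for 16 h before the caspase read.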 The following applies: mesangial cells, normalized: DMSO 0%, 100 µM tamoxifen 100%; series mostly up to 91.7 µM. The gist of the method:
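Luminescent Caspase-Glo 3/7 readout (aminoluciferin substrate cleavage, 20 min RT) after 16 h compound exposure at 37 °C of normal human mesangial cells. Signal increase normalized between DMSO basal and 100 uM tamoxifen; Hill-equation AC50.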

Assay [15] has as its target Cytochrome P450 3A4 (Homo sapiens) (UniProt P08684). Kind of assay: qHTS Assay for Inhibitors and Substrates of Cytochrome P450 3A4 (AID 884). Note: % is set by controls: 0 for no effect and ±100 for the full control effect; nearly all actives have a fitted effect of over 50% in size. The following applies: recombinant CYP3A4, Luciferin-PPXE luminescence; series mostly up to 57.1 µM. The gist of the method:
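Luminescent readout of luciferin produced by CYP3A4 (20 nM) dealkylation of Luciferin-PPXE, 25 uM (its KM). NADPH-driven reaction ran 60 min at RT after 10 min compound preincubation; data scaled to 57 uM ketoconazole as 100% inhibition.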

The target in assay [16] is Estrogen receptor (Homo sapiens) (UniProt P03372). The assay is described as follows: qHTS assay for small molecule antagonists of estrogen receptor alpha signaling (AID 588513; active = well fitted curve in the direction sought with a large enough effect in the signal ratio, with a control signal flat, not every such curve was filed as active; the % refers to the signal ratio; note: % is set by controls: 0 for no effect and ±100 for the full control effect). The following applies: ER-alpha-UAS-bla HEK293, beta-lactamase ratio, antagonist mode; series mostly up to 76.9 µM. The essentials: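 Fluorescence from CCF4 substrate after 2 h at room temperature gave reporter activity; cells had been exposed to compound and 0.5nM 17-beta-estradiol for 18 h at 37 C. Hill-equation fitting yielded IC50 and maximal response.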

For assay [17] the target is unchanged. Kind of assay: qHTS assay for small molecule agonists of estrogen receptor alpha signaling (AID 588514; calls by dose curve;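 note: 0% = vehicle only and 100% = reference agonist; nearly all actives have a fitted effect of over 70% in size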). The following applies: ER-alpha-UAS-bla HEK293, beta-lactamase ratio, 18 h; series mostly up to 76.8 µM. The essentials:
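Read-out: CCF4 fluorescence from a beta-lactamase reporter in ER-alpha-UAS-bla HEK 293 cells after 18 hrs of compound exposure at 37 C. Normalized to 20 nM 17-beta-estradiol (100%) and DMSO (0%).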

Assay [18] deals with Peroxisome proliferator-activated receptor gamma (Homo sapiens) (UniProt P37231). The assay is described as follows: qHTS assay for small molecule agonists of peroxisome proliferator-activated receptor gamma signaling (AID 588536; active = well fitted curve in the direction sought with a large enough effect in the signal ratio, with a control signal flat, not every such curve was filed as active; the % refers to the signal ratio). The following applies: HEK293 PPARg-UAS-bla, beta-lactamase ratio, 16 h, percent of rosiglitazone response, DMSO as zero; series mostly up to 76.7 µM. The essentials: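 Using GeneBLAzer HEK293 cells, response was quantified by CCF4 fluorescence and normalized between basal DMSO (0%) and rosiglitazone 2 uM (100%); curves yielded half-maximal stimulation concentration and efficacy.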

A short description of assay [19]: qHTS assay for small molecule agonists of the antioxidant response element (ARE) signaling pathway (AID 651741; active = well fitted activation curve with a large enough effect in the signal ratio; the % refers to the signal ratio; note: potency is the fitted concentration of half-maximal effect; for activation: % of control where 0% means no effect). Conditions: HepG2 ARE-bla reporter, beta-lactamase FRET ratio, 16 h; series mostly up to 96 µM. The essentials:
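HepG2 ARE-bla reporter cells, 2,000/well; 5 h settle at 37 C/5% CO2; compound pin transfer (23 nL, DMSO); 16 h at 37 C; LiveBLAzer B/G FRET substrate, 2 h RT; fluorescence intensity read.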

The nature of assay [20]: Cellular Toxicity (caspase-3) BJ (AID 658). Conditions: BJ fibroblasts, luminescence; Potency: caspase-3 activation; series mostly up to 91.7 µM. The gist of the method:
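qHTS, BJ fibroblasts, 1000 cells/well; 5 hr preincubation, 16 hr compound, 37 °C; Caspase-Glo 3/7 reagent, 1 hr RT; luminescence. DMSO = 0%, 10 uM staurosporine = 100%. Hill-equation AC50.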

Chain of Vitamin D3 receptor (Homo sapiens) (P11473 whole entry, looked up): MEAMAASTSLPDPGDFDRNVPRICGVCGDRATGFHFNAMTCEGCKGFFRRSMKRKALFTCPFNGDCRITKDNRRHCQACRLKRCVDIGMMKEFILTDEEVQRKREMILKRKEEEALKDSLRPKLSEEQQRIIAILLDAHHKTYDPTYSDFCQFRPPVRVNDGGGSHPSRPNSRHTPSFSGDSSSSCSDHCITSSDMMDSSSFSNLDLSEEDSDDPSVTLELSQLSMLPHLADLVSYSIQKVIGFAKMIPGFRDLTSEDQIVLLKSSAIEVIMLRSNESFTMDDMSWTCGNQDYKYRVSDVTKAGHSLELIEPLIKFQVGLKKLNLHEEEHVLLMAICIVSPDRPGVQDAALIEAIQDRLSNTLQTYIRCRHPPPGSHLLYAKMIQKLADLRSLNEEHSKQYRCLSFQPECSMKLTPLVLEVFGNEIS
Chain of Peroxisome proliferator-activated receptor delta (Homo sapiens) (Q03181 whole entry, looked up): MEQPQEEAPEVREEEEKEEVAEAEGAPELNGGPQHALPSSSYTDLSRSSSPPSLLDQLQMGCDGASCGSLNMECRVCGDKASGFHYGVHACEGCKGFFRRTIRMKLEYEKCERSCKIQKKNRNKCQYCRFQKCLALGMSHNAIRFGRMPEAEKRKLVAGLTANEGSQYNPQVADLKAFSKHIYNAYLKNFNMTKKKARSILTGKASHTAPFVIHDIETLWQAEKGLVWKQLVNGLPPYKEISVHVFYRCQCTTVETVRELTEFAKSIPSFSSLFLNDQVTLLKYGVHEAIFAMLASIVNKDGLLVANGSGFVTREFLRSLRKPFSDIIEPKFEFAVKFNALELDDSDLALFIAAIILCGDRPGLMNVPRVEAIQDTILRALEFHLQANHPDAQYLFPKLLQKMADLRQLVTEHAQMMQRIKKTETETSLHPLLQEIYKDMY
Chain of Peroxisome proliferator-activated receptor gamma (Homo sapiens) (P37231 whole entry, looked up): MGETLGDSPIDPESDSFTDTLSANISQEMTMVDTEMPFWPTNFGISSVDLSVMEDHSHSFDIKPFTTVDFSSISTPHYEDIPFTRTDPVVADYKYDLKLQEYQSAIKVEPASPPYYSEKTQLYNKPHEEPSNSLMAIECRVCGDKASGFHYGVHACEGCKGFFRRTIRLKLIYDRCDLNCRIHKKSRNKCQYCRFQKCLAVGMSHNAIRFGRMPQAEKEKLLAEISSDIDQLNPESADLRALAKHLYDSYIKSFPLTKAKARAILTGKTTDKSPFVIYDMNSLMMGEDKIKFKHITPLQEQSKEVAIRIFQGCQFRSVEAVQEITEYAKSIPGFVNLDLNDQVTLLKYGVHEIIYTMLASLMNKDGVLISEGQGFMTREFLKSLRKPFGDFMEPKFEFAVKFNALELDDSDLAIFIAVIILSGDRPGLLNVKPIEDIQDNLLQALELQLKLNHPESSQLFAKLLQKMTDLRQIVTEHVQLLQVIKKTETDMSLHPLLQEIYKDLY
Chain of Tumor necrosis factor (Homo sapiens) (P01375 whole entry, looked up): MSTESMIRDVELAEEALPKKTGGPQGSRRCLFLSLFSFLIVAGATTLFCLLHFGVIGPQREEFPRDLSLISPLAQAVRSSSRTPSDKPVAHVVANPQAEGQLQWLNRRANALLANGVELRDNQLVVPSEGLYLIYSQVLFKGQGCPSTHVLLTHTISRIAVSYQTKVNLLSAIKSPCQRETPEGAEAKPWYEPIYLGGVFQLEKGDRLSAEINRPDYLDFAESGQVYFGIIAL
Chain of Estrogen receptor (Homo sapiens) (P03372 whole entry, looked up): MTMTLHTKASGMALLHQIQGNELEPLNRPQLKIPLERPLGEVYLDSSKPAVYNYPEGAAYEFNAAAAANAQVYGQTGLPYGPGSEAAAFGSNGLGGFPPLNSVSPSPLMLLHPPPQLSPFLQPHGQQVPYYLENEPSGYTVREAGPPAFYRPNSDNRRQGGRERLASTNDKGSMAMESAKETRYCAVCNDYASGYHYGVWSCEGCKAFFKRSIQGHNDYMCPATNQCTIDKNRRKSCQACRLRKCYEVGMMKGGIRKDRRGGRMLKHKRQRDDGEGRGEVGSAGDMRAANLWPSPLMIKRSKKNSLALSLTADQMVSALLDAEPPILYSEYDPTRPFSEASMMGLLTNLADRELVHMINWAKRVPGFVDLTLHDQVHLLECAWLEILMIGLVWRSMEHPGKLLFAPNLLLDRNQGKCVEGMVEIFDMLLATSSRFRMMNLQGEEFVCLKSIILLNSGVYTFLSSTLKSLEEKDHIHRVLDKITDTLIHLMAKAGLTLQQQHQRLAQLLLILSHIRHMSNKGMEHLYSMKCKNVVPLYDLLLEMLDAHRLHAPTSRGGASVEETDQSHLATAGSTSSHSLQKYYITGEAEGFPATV
Chain of Cytochrome P450 3A4 (Homo sapiens) (P08684 whole entry, looked up): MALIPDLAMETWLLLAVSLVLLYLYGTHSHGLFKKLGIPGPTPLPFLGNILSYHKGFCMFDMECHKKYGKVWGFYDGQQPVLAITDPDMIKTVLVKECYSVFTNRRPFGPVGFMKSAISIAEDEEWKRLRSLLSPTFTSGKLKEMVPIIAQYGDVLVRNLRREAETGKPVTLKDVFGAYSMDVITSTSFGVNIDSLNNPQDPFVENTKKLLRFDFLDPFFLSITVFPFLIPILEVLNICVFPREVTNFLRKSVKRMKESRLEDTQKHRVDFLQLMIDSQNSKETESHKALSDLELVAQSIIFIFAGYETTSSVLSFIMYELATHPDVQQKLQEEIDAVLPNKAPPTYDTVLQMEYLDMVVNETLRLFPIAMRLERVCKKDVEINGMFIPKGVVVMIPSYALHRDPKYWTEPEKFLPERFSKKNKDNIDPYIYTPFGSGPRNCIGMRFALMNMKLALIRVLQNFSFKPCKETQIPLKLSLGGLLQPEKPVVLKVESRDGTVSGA
Chain of Nuclear receptor ROR-gamma (Homo sapiens) (P51449 whole entry, looked up): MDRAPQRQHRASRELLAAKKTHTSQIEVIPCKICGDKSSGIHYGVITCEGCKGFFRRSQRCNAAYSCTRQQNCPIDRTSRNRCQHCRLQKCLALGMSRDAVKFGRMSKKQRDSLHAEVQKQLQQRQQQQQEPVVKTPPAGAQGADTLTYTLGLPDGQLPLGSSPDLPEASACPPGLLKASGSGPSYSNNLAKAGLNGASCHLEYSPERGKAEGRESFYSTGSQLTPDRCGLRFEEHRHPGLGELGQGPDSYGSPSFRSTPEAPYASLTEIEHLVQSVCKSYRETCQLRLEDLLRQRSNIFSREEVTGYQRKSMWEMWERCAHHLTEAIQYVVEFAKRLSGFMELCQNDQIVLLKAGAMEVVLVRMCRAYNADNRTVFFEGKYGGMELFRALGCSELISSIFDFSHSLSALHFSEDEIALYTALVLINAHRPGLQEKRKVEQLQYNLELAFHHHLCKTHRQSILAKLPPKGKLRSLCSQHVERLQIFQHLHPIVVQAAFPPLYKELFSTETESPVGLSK

Regarding `c1cc2c3c(c1)ccc1cccc(c13)C2`, the Potency in assay [1] is > 92 µM (inactive). Moreover, the activity change, negative = cytotoxicity in [2] is -13.2% (inactive). The Potency entry in assay [3], in assay [5], in assay [6], in assay [9], in assay [10] and in [11] was “inactive” each time. The result in [4] and in assay [12] was inactive. The activation in assay [7] is -4.21% (inactive); in [8] it was -2.58% (inactive).
For `CC(C)OCC1CO1` (stereo not drawn), in assay [1], the Potency was > 92 µM (inactive). In addition, the activity change, negative = cytotoxicity in [2] is -16.9% (inactive). The Potency result in assay [13], in assay [3], in assay [15], in [17], in [5] and in assay [6] was “inactive” in each case. Moreover, the Potency entry in assay [19], in assay [9] and in assay [11] was “inactive” each time. Further, the call in assay [14], in [16], in assay [4], in assay [18] and in assay [12] was inactive. The values for the activation in assay [7] and in [8] were 0.641% (inactive) and 0.599% (inactive), respectively.
On to `Cc1ccc(S(N)(=O)=O)cc1`, for which the Potency in assay [1] is > 92 µM (inactive); in assay [19], “inactive and 68.6 µM (active)”. Also, the Potency entry in assay [20], in [15], in [5], in [6] and in assay [11] was “inactive” each time. Besides, the compound was classed as inactive in assay [14], in assay [4], in [18] and in assay [12]. The activation in assay [7] is -4.8% (inactive) and 0.0231% (inactive); in [8], 1.55% (inactive) and -0.345% (inactive).
For the compound `C=CC1CO1` (stereo not drawn), in [1], the Potency was > 92 µM (inactive). Besides, the activity change, negative = cytotoxicity in assay [2] is -8.56% (inactive). In addition, the Potency entry in [20], in assay [15], in assay [5], in [6], in assay [19] and in [9] was “inactive” throughout. The Potency result in assay [10] and in assay [11] was “inactive” throughout. Further, the outcome in assay [14], in [18] and in assay [12] was inactive. In addition, the results for the activation in [7] and in [8] were -3.74% (inactive) and 0.488% (inactive), respectively.
In the case of `O=C(OCc1ccccc1)c1ccccc1O`, the Potency in assay [1] is > 92 µM (inactive). The activity change, negative = cytotoxicity in assay [2] is -9.56% (inactive). Further, the Potency result in assay [20], in assay [3], in assay [15], in [17], in assay [5] and in assay [6] was “inactive” each time. Further, the Potency entry in [9], in [10] and in assay [11] was “inactive” in each case. Besides, the outcome in assay [16], in [4] and in [12] was inactive. The activation in assay [7] is 1.07% (inactive) and -2.52% (inactive); in [8], -0.301% (inactive) and -2.68% (inactive).
Consider `c1ccc(CSCc2ccccc2)cc1`, for which the Potency in assay [1] was > 92 µM (inactive). Besides, the activity change, negative = cytotoxicity in [2] is -18.8% (inactive). Further, the Potency result in [13], in [3], in [15], in [5], in [6] and in assay [19] was “inactive” throughout. Further, the Potency entry in assay [9], in assay [10] and in assay [11] was “inactive” each time. The call in assay [14], in assay [4], in [18] and in [12] was inactive. The activation was -0.938% (inactive) in assay [7] and -0.1% (inactive) in assay [8].
With `NC(=O)c1ccc([N+](=O)[O-])cc1`, the Potency in assay [1] is > 92 µM (inactive). In assay [2], the activity change, negative = cytotoxicity is -5.57% (inactive). The Potency entry in [13], in assay [20], in assay [15], in [5], in assay [6] and in assay [19] was “inactive” throughout. The Potency result in assay [9], in [10] and in assay [11] was “inactive” in each case. Besides, the result in [14], in assay [4], in [18] and in assay [12] was inactive. The activation in assay [7] is -4.76% (inactive); in assay [8], -0.545% (inactive).
